Screens: PubChem, National Center for Advancing Translational Sciences (NCATS)
NPR1 antag – Natriuretic polypeptide receptor (hNpr1) antagonism - Primary qHTS | HEK293 hNpr1 GloSensor cGMP, ANP-stimulated luminescence | Potency, µM (titrated, usually from 46.3 µM), usual class: inhibitors | 76,000 compounds, 1.6% hits; calls by dose curve; further: nearly all actives have a fitted effect of over 60% in size
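HEK293 cells stably expressing human Npr1 and cGMP GloSensor pGS-40F, loaded 2 h with 2% GloSensor reagent, given compound 30 min at room temperature. Luminescence read before and 20 min after 0.1 nM hNppA.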
HEK293 tox – Cytotoxic Profiling in HEK 293 Cell Line of Diverse Libraries Using Quantitative High-Throughput Screening; HEK 293 viability, ATP luminescence (CellTiter-Glo), 48-72 h; Potency, µM (doses to about 115 µM), actives largely listed as inhibitors; 94,000 compounds, 6.6% hits; further: nearly all actives have a fitted effect of over 60% in size
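ATP-coupled CellTiter-Glo luminescence served as viability read-out, recorded 10 min after reagent addition at room temperature. HEK 293 cells, 250 cells/well, had been incubated with pintool-transferred compound for 48 or 72 hr at 37 degree Celsius.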
FLuc inh – Firefly luciferase inhibition profiling of diverse chemical library using quantitative high-throughput screening; Luciferin 4-monooxygenase (Photinus pyralis), P08659; 76,000 compounds, 2.5% hits; purified P. pyralis luciferase, luminescence, biochemical; Potency, µM (top dose mostly 115 µM), usual class: inhibitors; further: nearly all actives have a fitted effect of over 65% in size
Target sequence (P08659 whole entry, looked up): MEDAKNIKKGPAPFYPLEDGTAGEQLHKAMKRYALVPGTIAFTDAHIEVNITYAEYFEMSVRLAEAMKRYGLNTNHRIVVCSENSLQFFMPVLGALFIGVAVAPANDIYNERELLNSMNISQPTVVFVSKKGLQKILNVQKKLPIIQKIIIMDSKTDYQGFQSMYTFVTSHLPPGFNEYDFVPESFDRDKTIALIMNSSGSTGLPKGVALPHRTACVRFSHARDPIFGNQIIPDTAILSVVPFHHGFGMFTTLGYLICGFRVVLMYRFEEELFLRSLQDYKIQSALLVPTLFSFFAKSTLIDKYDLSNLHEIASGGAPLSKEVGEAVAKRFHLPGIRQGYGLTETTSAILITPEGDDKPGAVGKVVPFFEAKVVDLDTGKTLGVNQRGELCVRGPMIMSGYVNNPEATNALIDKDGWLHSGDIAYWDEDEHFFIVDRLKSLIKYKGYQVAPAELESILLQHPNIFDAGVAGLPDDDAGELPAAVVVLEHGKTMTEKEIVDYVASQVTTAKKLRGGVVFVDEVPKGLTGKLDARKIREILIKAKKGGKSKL
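Biochemical qHTS: compound (6-point titration) added to 10uM D-luciferin plus 10uM ATP in Tris acetate pH 7.5 buffer with Mg, Tween-20 and BSA, then purified enzyme at 10nM; light output imaged.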
NIH3T3 tox – Cytotoxic Profiling in NIH 3T3 Cell Line of Diverse Libraries Using Quantitative High-Throughput Screening | NIH 3T3 viability, CellTiter-Glo ATP luminescence, 48-72 h | Potency, µM (highest dose often 96.7 µM), hits mostly inhibitors | 94,000 compounds, 4.3% hits; further: nearly all actives have a fitted effect of over 55% in size
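Cells were seeded at 400 per well, treated with pin-transferred compound, and kept 48 or 72 hr at 37 °C before CellTiter-Glo addition and luminescence imaging of cellular ATP.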
Hits are given with their value; . = inactive; ? = inconclusive; / = not tested or not shown. The list is not random: actives were taken first. Their share in the collection is about 11%. Unless noted, the call rests on the fitted dose curve; in most records, active means well fitted curve in the direction sought with a large enough effect; inconclusive means small, poorly fitted or top-dose-only effect, or another doubt; inactive means no such curve, though single readings can be large; an effect the other way counts as inactive or inconclusive.

SMILES	NPR1 antag	HEK293 tox	FLuc inh	NIH3T3 tox
CC(=O)N1CCC(N2CC[C@H](c3nc4ccccc4s3)C2)CC1	.	.	?	.
c1ccc(OCC2CN(Cc3ccncc3)CC23CN(c2ccccc2)C3)cc1 (stereo not drawn)	.	?	.	89µM
COCCNC(=O)[C@@H]1C[C@H](Oc2cccnc2)CN1C(=O)c1n[nH]c2ccccc12	/	.	/	.
CC(C)CCN1CCC2(C1)C(=NC1CCCCC1)NC(=O)N2c1cccnc1 (stereo not drawn)	/	.	/	?
c1cncc(-c2ccnc(NCCCN3CCCc4ccccc43)n2)c1	.	?	.	22µM
Clc1ccc(-c2cnc3n[nH]c(-c4ccccc4)c3n2)cc1	.	79.4µM	.	28.2µM
Cc1nn(-c2ccccc2)c2c1C(C)N(CC1CN(C(=O)c3ccc4c(c3)OCO4)C1)C2=O (stereo not drawn)	/	?	/	20µM
Cc1nn(C)c2nc(-c3ccccn3)nc(NCC(c3ccco3)N(C)C)c12 (stereo not drawn)	.	28µM	.	?
Cc1cccc(CNC(=O)c2c(C)noc2-c2ccc3c(c2)OCO3)c1	.	?	.	.
O=C(NC1CCN(c2cc(-c3ccc(Cl)cc3)[nH]n2)C1)c1ccc(Br)o1 (stereo not drawn)	.	35µM	.	?
Cc1ccc(-c2ccccc2CN2CCN(C(=O)c3ccc(Cl)nc3)CC2)cc1Cl	/	?	/	35.5µM
O=C(c1ccc(-c2cccs2)cc1)N1CCC(N[S+](=O)([O-])c2cccs2)CC1	/	45µM	/	?
CC(C)c1ccc(CC(=O)N2CCCc3ncc(C(=O)NCCN4CCCC4)cc32)cc1	.	?	.	?
Cc1ccccc1C(=O)N1CCN(C(=O)c2nc3cccnc3n(C3CCCC3)c2=O)CC1	/	.	/	?
CC(C)(C)CN1CCOC[C@H]1c1ncc(-c2ccc(C(F)(F)F)cc2)[nH]1	?	70.8µM	.	79.4µM
Cc1ccc(-c2ncc(NC(=O)c3cccs3)cn2)cc1	.	.	?	.
CN1CCN(C(=O)C[C@@H]2CCNC[C@@H]2Cc2cc(-c3ccccc3)on2)CC1	.	.	.	?
O=C1CCN(CC(O)C(F)(F)F)c2ccc(F)cc2CN1Cc1ccco1 (stereo not drawn)	/	.	/	?
O=C1CC2(CCN(Cc3ccc(F)cc3)CC2)Oc2ccccc2N1c1ccccc1	.	50µM	.	?
COc1ccc(C(=O)N2CCC(C(=O)N3CCC(c4nc5ncccc5[nH]4)CC3)CC2)cc1	/	.	/	.
Cn1ncc2c(C(=O)NC3CCC3)cc(-c3ccccc3F)nc21	/	.	/	?
O=C(Cc1ccccc1)N1CCCN(c2ccc3nnc(C4CC4)n3n2)CC1	/	.	/	.
COCC1CN(C2CCC2)CC12CCN(C(=O)Cc1cccc(F)c1)CC2 (stereo not drawn)	.	50µM	.	?
O=C1NCCCCCCN(Cc2ccncc2)[C@@H]2CN(S(=O)(=O)Cc3cccc(F)c3)CC[C@H]12	.	?	.	.
Cc1noc(C)c1S(=O)(=O)N1CCCC(CCc2ccc(F)c(F)c2)C1 (stereo not drawn)	.	45µM	.	?
SMILES	NPR1 antag	HEK293 tox	FLuc inh	NIH3T3 tox
COc1ccc2nc([C@H]3CCN(CC(C)C)C3)[nH]c2c1	.	89µM	.	112µM
O=C(C1CCCC1)N1CCCC2(CNc3ncccc3[S+](=O)([O-])N2)C1 (stereo not drawn)	/	.	/	.
CC(=O)N[C@@H]1C=C(C(=O)NCCC(N)=O)C[C@@H](O)[C@@H]1O	.	.	.	.
CSc1ccc(-c2cccc(C(=O)NCC(=O)NCCc3ccc(F)cc3)c2)cc1	/	?	/	.
O=C1COc2ccc(-c3ccncc3)nc2CN1Cc1ccccc1	.	?	.	?
O=C1COc2ccc(-c3ccncc3)nc2CN1Cc1ccc(C(F)(F)F)cc1	.	79µM	.	?
CCN1CCN(Cc2cc(C)cc(CN(C)Cc3ncc(C)[nH]3)c2C)CC1	.	?	40µM	.
Cc1nc(-c2cccc(Cl)c2)n(CC(=O)Nc2ccc(F)cc2)c(=O)c1CCO	.	39.8µM	.	?
